About 83,000 compounds went through this panel and 20% of them were active in at least one assay; those are over-represented in the sample as a whole.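 Assay: single dose, 48 h. Readout: percent growth (0 = no net growth; negative = cell death). Active: <10.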 Unmarked numbers belong to inactive results. The source made the active and inactive calls.

This assay deals with HCC-2998 colon. Description: NCI-60 one-dose screen, 48 h (100 = growth as untreated, 0 = no growth, -100 = all killed). Particulars: 10 µM unless noted. How it is done:
Growth inhibition of the HCC-2998 human tumor cell line is measured as a screen for anti-cancer activity. Cells are grown in 96 well plates and exposed to the test compound for 48 hours. Compounds are tested at a single concentration, which is 10^-5 M for most compounds. The reported endpoint is percent growth (GI% or GIPRCNT), where numbers from 0 - 100% represent growth inhibition, and numbers from -100% - 0 represent cell death. For example, a value of 40 represents 60% growth inhibition. A value of 0 means no net growth occurred over the course of the experiment. A value of -40 indicates 40% of cells at the beginning of the experiment died by the end of the experiment. A value of -100 means all cells are dead at the end of the experiment.
NCI-60 Human Tumor Cell Lines Screen was performed using the standard one-dose NCI protocol, which is described in more detail at https://dtp.cancer.gov/discovery_development/nci-60/default.htm.
Compounds with GIPRCNT values below 10 were considered active. Activity score was based on GIPRCNT using the following formula: […]
Score is 0 for GIPRCNT values of 100 or above, 50 for GIPRCNT values of 0, and 100 for GIPRCNT values of -100.
Take `CCCCCCCC/C=C\CCCCCCCCOc1cccc(CC(=O)NCC[N+]2(C)CCOCC2)c1`: the growth was 80.6%.
The figure for `O=C(NCc1ccco1)C1CCN(S(=O)(=O)c2ccc(Cl)cc2)CC1` is 80.3%; for `Cc1cc(NS(=O)(=O)c2ccc(NC(=O)COc3ccc(-c4cc5ccccc5[nH]4)cc3)cc2)no1` it is -1.25% (active).
Consider `O=C1NC(=O)C2(CCCC2C(=O)O)N1` (stereo not given), for which the growth is 100%.
The figure for `C[C@]1(CO)C[C@@H](O)C[C@]2(C)[C@@H]1CC[C@@]13C[C@@H]4[C@@H](C[C@H]12)[C@]4(C)C3` is 119%; for `C(=C\c1ccccc1)/CN1CCN(C(c2ccccc2)c2ccccc2)CC1` it is 100%; for `CC(=O)c1cc(C)c(OC(=O)c2ccccc2)c(C)c1` it is 100%.
The figure for `COC(=O)[C@@]12CC[C@@H](C)[C@]3(C[C@@H](c4ccoc4)OC3=O)[C@H]1CC[C@@H]1O[C@@]12C` is 101%; for `COC(=O)c1c2c(c(C)[n+]([O-])c1C)C(=O)C=C(NCc1ccc(F)c(Cl)c1)C2=O` it is -59.3% (active); for `CCOC(=O)c1cc2c(n(C)c1=O)-c1cnn(-c3ccc(OC)cc3)c1CC2` it is 120%.
The figure for `c1ccc(-c2nc(N3CCOCC3)c3c4c(sc3n2)CCCCCC4)nc1` is 72.7%.
For the compound `CC(C)(C)[Si](C)(C)OC1[C@@H](O[Si](C)(C)C(C)(C)C)[C@@H](CNC(=O)NC(=O)C(F)(F)F)O[C@H]1n1cnc2c(NC(=O)Nc3ccccc3)ncnc21` (stereo not given in full), the growth was 79.3%.
Regarding `Cc1ccc(N=c2nc3sc4c(C)ccc(C)c4n3c(N)c2C#N)cc1`, the growth is 110%.
With `CCN1CCN(c2ccc(Nc3ncc4ccc5ncn(C(C)C)c5c4n3)nc2)CC1`, the growth is -4.57% (active).
For `COc1ccc(C2=NOC(CC(=O)N(CCO)CCO)C2)cc1OC1CCCC1` (stereo not given), the growth is 103%.
Then `O=C1c2ccccc2C(=O)c2c(Nc3ccc(CCO)cc3)ccc(O)c21`, with 66.8%; and `Clc1ccccc1Nc1ccc2nnc(-c3ccncc3)n2n1`, with 118%; and `O=C1C(Br)=C(c2ccccc2)C(=O)C(Br)=C1c1ccccc1`, with 98.2%.
The figure for `CC(C)(C)CC(C)(C)N(CSc1ccc(Cl)cc1)CSc1ccc(Cl)cc1` is 65.3%; for `Cc1nc2cc(Nc3nc(N4CCOCC4)nc(N4CCN(C)CC4)n3)ccc2n1Cc1ccccc1` it is 113%.
Then `COc1cc(-c2nc(Nc3nc4ccccc4[nH]3)nc(N)c2C#N)cc(OC)c1OC`, with 81.2%.
Regarding `O=C(CC(O)c1ccccc1)Nc1ccccn1` (stereo not given), the growth was 102%.
The figure for `CCN(c1ccc(C(=O)N2CCN(c3ccccc3)CC2)cc1)S(C)(=O)=O` is 102%; for `CCOC(=O)C1=C(C)N2C(=NC3=C(CCCC/C3=C\c3cc(OC)c(OC)c(OC)c3)C2c2cc(OC)c(OC)c(OC)c2)S1` (stereo not given) it is 85%; for `O=C(c1ccc2ncc(-c3nc(NC4CC4)ncc3F)n2c1)N1CCOCC1` it is 71.3%.
Then `Clc1ccc2c(N3CCN(c4ccnc(NC5CCCCC5)n4)CC3)ccnc2c1`, with 29.2%; and `COC(=O)c1c2c(c(C)[n+]([O-])c1C)C(=O)C=C(NCc1cccc(Cl)c1)C2=O`, with -38.3% (active).
Then `CN1CCn2c(c(Sc3ccc(C(=O)NO)cc3)c3ccccc32)C1=O`, with -37.8% (active); and `Cc1ccc(S(=O)(=O)N2CCc3ccc(O)c4c3C2Cc2ccc3c(c2-4)OCO3)cc1` (stereo not given), with -25.8% (active); and `Cc1ccc(C)c2c1sc1nc3nc4sc5ccccc5n4c(=N)c3c(=O)n12`, with 94.6%.
With `O=c1oc2ccccc2cc1-c1csc(N=Nc2c(O)[nH]c3ccc(Cl)cc23)n1`, the growth is 104%.
With `CC1(C)N=C(N)N=C(N)N1c1cccc(OCCOc2cccc([N+](=O)[O-])c2)c1`, the growth is 47.6%.
The figure for `CCCCc1ccc(NC(=O)C(F)(F)F)cc1` is 106%; for `COc1cc(/C=C2\C(=O)N(c3c(Cl)cccc3Cl)c3ccccc32)cc(OC)c1O` it is 44.6%.
As to `COC(=O)c1c2c(c(C)[n+]([O-])c1C)C(=O)C(NCc1ccc(O)cc1)=CC2=O`, the growth was -20.1% (active).
For the compound `O=c1nc(NO)[nH]c(=O)n1Cc1ccc(F)cc1`, the growth was 114%.
For `Cc1nc2cc(Nc3nc(Nc4ccc(F)cc4)nc(N4CCN(C)CC4)n3)ccc2n1Cc1ccccc1`, the growth was -14.8% (active).
For `Cc1nc2ccc(Cl)cc2n1C`, the growth is 111%.
The figure for `COc1ccc(CSc2nc3cc(OC)c(OC)cc3c(=O)n2-c2ccc(Cl)cc2)cc1` is 108%; for `O=C(O)CCN1CCN(c2cccc(Cl)c2)CC1` it is 114%.

Values taken from PubChem BioAssay (NCI).
